Among the test systems are SK-MEL-2 melanoma; EKVX NSCLC; SN12C renal; UO-31 renal; TK-10 renal; ACHN renal; CAKI-1 renal; A498 renal; CCRF-CEM leukemia; MOLT-4 leukemia; SR leukemia; RPMI-8226 leukemia; OVCAR-8 ovarian; OVCAR-5 ovarian; OVCAR-4 ovarian; SK-OV-3 ovarian; IGROV1 ovarian; OVCAR-3 ovarian; HS 578T breast; NCI/ADR-RES ovarian.
Assay in all cases: NCI-60 one-dose screen, 48 h (100 = growth as untreated, 0 = no growth, -100 = all killed)
Common to all, as to settings: 10 µM unless noted

Structures are written as SMILES. The panel holds about 83,000 compounds, 20% with a hit somewhere; the sample as a whole holds those more often.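 Assay: single dose, 48 h. Readout: percent growth (0 = no net growth; negative = cell death). Active: <10.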 A number with no mark means an inactive call. The source made the active and inactive calls.

In the case of `O=C(Nc1ccc(S(=O)(=O)N2CCCCC2)cc1)C(Cl)Cl`, the growth in the assay with SK-MEL-2 melanoma was 104%; with EKVX NSCLC, 95.4%; in the assay on SN12C renal, 112%; with UO-31 renal it was 97%; with TK-10 renal, 103%; with ACHN renal, 109%. The growth in the assay with CAKI-1 renal was 97.9%; in the assay on A498 renal it was 111%; with CCRF-CEM leukemia it was 127%; in the assay on MOLT-4 leukemia it was 117%; with SR leukemia, 95.7%; in the assay with RPMI-8226 leukemia, 110%. Also, the growth with OVCAR-8 ovarian was 111%; in the assay on OVCAR-5 ovarian it was 127%; with OVCAR-4 ovarian, 104%; in the assay on SK-OV-3 ovarian it was 118%; in the assay with IGROV1 ovarian, 135%; in the assay with OVCAR-3 ovarian, 114%. For the same compound, the growth with HS 578T breast was 119%; in the assay with NCI/ADR-RES ovarian it was 114%.
As for `C=CCSc1nnc(-c2c(C)nc3sccn23)o1`, the growth in the assay with SK-MEL-2 melanoma was 104%; in the assay with EKVX NSCLC, 76.4%; with SN12C renal, 96.8%; in the assay with UO-31 renal, 71.8%; in the assay on TK-10 renal, 124%; with ACHN renal it was 88.5%. Further, the growth is 77.9% in the assay with CAKI-1 renal; 96.9% with A498 renal; 90.3% in the assay with CCRF-CEM leukemia; 116% in the assay with MOLT-4 leukemia; 101% in the assay on SR leukemia; 86% with RPMI-8226 leukemia. Also, the growth in the assay on OVCAR-8 ovarian was 98.6%; with OVCAR-5 ovarian, 85.8%; in the assay with OVCAR-4 ovarian it was 102%; in the assay on SK-OV-3 ovarian it was 98.6%; in the assay on IGROV1 ovarian, 95.5%; in the assay on OVCAR-3 ovarian, 131%. Moreover, the growth in the assay with HS 578T breast is 77.1%; in the assay with NCI/ADR-RES ovarian, 82.7%.
For `COc1cc(C2CC(c3ccc(C(F)(F)F)cc3)=Nc3c(N)nc(N)nc3N2)ccc1Oc1nc(Nc2ccc(F)cc2)nc(N(C)C)n1` (stereo not given), the growth with SK-MEL-2 melanoma is 59.9%; with EKVX NSCLC, 44.1%; in the assay on SN12C renal, 50.7%; in the assay with UO-31 renal, 41.6%; in the assay on TK-10 renal, 65.4%; in the assay with ACHN renal it was 48.3%. Further, the growth in the assay with CAKI-1 renal is 40.9%; in the assay with A498 renal it was 65.6%; in the assay on CCRF-CEM leukemia, 69.4%; with MOLT-4 leukemia it was 4.31% (active); with SR leukemia, -25.2% (active); in the assay on RPMI-8226 leukemia, 24.3%. The growth in the assay on OVCAR-8 ovarian is 46.9%; in the assay on OVCAR-5 ovarian, 89.1%; in the assay on OVCAR-4 ovarian, 37.1%; in the assay on SK-OV-3 ovarian it was 90.8%; in the assay with IGROV1 ovarian it was 39.8%; in the assay on OVCAR-3 ovarian, 76.1%. In addition, the values for the growth with HS 578T breast and in the assay on NCI/ADR-RES ovarian were 48.9% and 37%, respectively.
With `N#CC1=C(c2cccs2)Nc2c(c(-c3ccccc3)nn2-c2ccccc2)C12C(=O)Nc1ccc(Br)cc12` (stereo not given), the growth with SK-MEL-2 melanoma was -17.2% (active); with EKVX NSCLC, 7.42% (active); in the assay on SN12C renal, -13.7% (active); in the assay with UO-31 renal it was 6.38% (active); with TK-10 renal it was 12.1%; in the assay on ACHN renal, -11% (active). The growth with CAKI-1 renal was 9.64% (active); in the assay with A498 renal it was -10.8% (active); in the assay with CCRF-CEM leukemia it was 1.86% (active); with MOLT-4 leukemia it was -3.33% (active); in the assay with SR leukemia it was -1.14% (active); in the assay on RPMI-8226 leukemia, 2.85% (active). The growth in the assay on OVCAR-8 ovarian was -14.6% (active); with OVCAR-5 ovarian, -60.4% (active); with OVCAR-4 ovarian it was 0.653% (active); with SK-OV-3 ovarian, -0.147% (active); in the assay with IGROV1 ovarian it was -7.57% (active); in the assay on OVCAR-3 ovarian, -25.7% (active). The growth in the assay on HS 578T breast is -7.18% (active); in the assay with NCI/ADR-RES ovarian, 10.5%.
With `CCN1C(=O)N(CC)C2NNC(Sc3c(C(=O)O)c4ccccc4n(CC(C)C)c3=O)=NC21` (stereo not given), the growth with SK-MEL-2 melanoma was 18.5%; with EKVX NSCLC it was 38.5%; in the assay on SN12C renal it was 24.3%; with UO-31 renal, 39.5%; with TK-10 renal, 52.7%; in the assay with ACHN renal, 28.7%. For the same compound, the growth with CAKI-1 renal was 46.1%; in the assay on A498 renal it was 133%; in the assay on CCRF-CEM leukemia it was 7.54% (active); with MOLT-4 leukemia, 6.5% (active); in the assay on SR leukemia it was 11.1%; with RPMI-8226 leukemia it was 8.29% (active). Further, the growth with OVCAR-8 ovarian was 11.8%; in the assay on OVCAR-5 ovarian it was 24.2%; in the assay with OVCAR-4 ovarian, 67%; in the assay on SK-OV-3 ovarian, 40.6%; in the assay on IGROV1 ovarian, 20%; in the assay on OVCAR-3 ovarian, 4% (active). Also, the growth in the assay on HS 578T breast was -2.68% (active); in the assay on NCI/ADR-RES ovarian it was -27.6% (active).
Take `CCCSc1nnc(-c2sc3nc4ccccc4n3c2C)o1`: the growth with SK-MEL-2 melanoma was 105%; in the assay on EKVX NSCLC it was 103%; in the assay on SN12C renal it was 105%; with UO-31 renal it was 82.3%; in the assay on TK-10 renal, 124%; in the assay with ACHN renal it was 104%. For the same compound, the growth in the assay on CAKI-1 renal is 104%; in the assay with A498 renal, 110%; in the assay with CCRF-CEM leukemia, 107%; in the assay on MOLT-4 leukemia, 92.3%; in the assay on SR leukemia, 107%; in the assay with RPMI-8226 leukemia it was 97.7%. Besides, the growth was 107% with OVCAR-8 ovarian; 111% in the assay on OVCAR-5 ovarian; 104% in the assay on OVCAR-4 ovarian; 121% in the assay with SK-OV-3 ovarian; 107% in the assay on IGROV1 ovarian; 117% with OVCAR-3 ovarian. Also, the results for the growth in the assay on HS 578T breast and in the assay on NCI/ADR-RES ovarian were 109% and 98.7%, respectively.
Take `CCOC(=O)/C(F)=C/C1CC1CCc1ccc(OCC)cc1` (stereo not given): the growth was 102% with SK-MEL-2 melanoma; 47.7% with EKVX NSCLC; 44.9% in the assay on SN12C renal; 73.8% in the assay on UO-31 renal; 98.2% in the assay with TK-10 renal; 75.1% in the assay on ACHN renal. The growth with CAKI-1 renal is 86.1%; in the assay with A498 renal it was 102%; in the assay with CCRF-CEM leukemia, 106%; in the assay on MOLT-4 leukemia it was 98.4%; with SR leukemia, 78.6%; with RPMI-8226 leukemia, 99.3%. The growth in the assay on OVCAR-8 ovarian was 101%; in the assay with OVCAR-5 ovarian, 108%; with OVCAR-4 ovarian, 94.8%; with SK-OV-3 ovarian it was 75.3%; with IGROV1 ovarian, 92.5%; in the assay with OVCAR-3 ovarian it was 103%. The growth is 94.5% in the assay on HS 578T breast and 101% in the assay on NCI/ADR-RES ovarian.
As to `Nc1nn2c(-c3cc4ccccc4oc3=O)ccnc2c1N=Nc1ccccc1`, the growth in the assay on SK-MEL-2 melanoma is 97.4%; with EKVX NSCLC it was 66.9%; in the assay with SN12C renal, 48.6%; in the assay with UO-31 renal it was 63.2%; in the assay with TK-10 renal it was 103%; with ACHN renal, 54.9%. For the same compound, the growth is 81.8% in the assay with CAKI-1 renal; 111% with A498 renal; 101% with CCRF-CEM leukemia; 113% with MOLT-4 leukemia; 59.1% in the assay with SR leukemia; 105% in the assay on RPMI-8226 leukemia. Moreover, the growth in the assay on OVCAR-8 ovarian was 42.2%; in the assay with OVCAR-5 ovarian, 82.3%; with OVCAR-4 ovarian it was 96.6%; in the assay on SK-OV-3 ovarian, 60.1%; in the assay on IGROV1 ovarian, 47.5%; in the assay on OVCAR-3 ovarian it was 82.7%. In addition, the growth in the assay on HS 578T breast was 75.8%; with NCI/ADR-RES ovarian, 47.2%.

For the origin of these results see PubChem BioAssay (NCI).
